From PubChem
An excerpt weighted towards active compounds, which were near 2.5% of everything screened.
UBC13 polyUb – inhibitors of human UBC13 polyubiquitin chain formation. P61088. TR-FRET. inhibition, % at 20 µM. hit rate 0.47% among 330,000; in the data active = inhibition above about 45%, passing the limit was not always enough
MEKK2 WT-MEK5 – raises or lowers MEK5 binding to wildtype human MEKK2 PB1 domain; Q9Y2U5; bead flow cytometry, Alexa488-MEK5 binding to MEKK2 WT; actives lie on both sides; binding response (% of control), % at 10 µM; hit rate 1.1% among 290,000; AID 1531; in the data active = binding response below about 67% or above about 130%
MEKK2 mut-MEK5 – signal of MEK5 binding to mutant human MEKK2 PB1 domain; percent response, % at 10 µM; bead flow cytometry, Alexa488-MEK5 binding to MEKK2 mutant; AID 1530; hit rate 0.35% among 290,000; in the data active = percent response above about 24%, passing the limit was not always enough
MEKK3 PB1 HTS – modulators (inhibitors or enhancers) of MEK5 binding to human MEKK3 PB1 domain. Q99759. bead-based flow cytometry, Alexa488-MEK5 binding to MEKK3; actives lie on both sides; 0 = blocked by unlabeled MEK5, 100 = vehicle. binding response (% of control), % at 10 µM. hit rate 1.4% among 290,000. AID 1529;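 active = binding response more than 3 SD above or below the average of its plate-row segment, actives on both sides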;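 note: Alexa488 bead fluorescence after subtracting the streptavidin-only scavenger bead signal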
Target sequence (Q99759 whole entry, looked up, the tested form may be a part): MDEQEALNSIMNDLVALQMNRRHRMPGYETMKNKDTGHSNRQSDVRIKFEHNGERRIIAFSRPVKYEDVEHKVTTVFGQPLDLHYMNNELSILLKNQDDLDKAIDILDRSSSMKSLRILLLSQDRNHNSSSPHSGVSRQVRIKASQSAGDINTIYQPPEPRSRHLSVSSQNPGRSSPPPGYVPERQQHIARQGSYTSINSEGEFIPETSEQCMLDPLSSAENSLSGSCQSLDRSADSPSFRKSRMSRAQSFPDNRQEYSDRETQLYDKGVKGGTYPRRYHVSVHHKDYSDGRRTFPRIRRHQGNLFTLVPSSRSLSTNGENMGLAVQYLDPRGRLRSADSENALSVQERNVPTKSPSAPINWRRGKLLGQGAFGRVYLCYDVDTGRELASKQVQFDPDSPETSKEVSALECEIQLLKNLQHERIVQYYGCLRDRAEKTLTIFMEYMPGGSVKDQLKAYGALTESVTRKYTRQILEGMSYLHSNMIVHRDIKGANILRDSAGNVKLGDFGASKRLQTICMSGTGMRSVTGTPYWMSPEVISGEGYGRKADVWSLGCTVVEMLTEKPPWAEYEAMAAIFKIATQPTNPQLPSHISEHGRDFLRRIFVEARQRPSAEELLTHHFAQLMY
Rce1 inhib – blocks yeast Ras-converting enzyme | Q03530 | yeast membranes, quenched prenylated peptide cleavage fluorescence | calls only | hit rate 0.27% among 290,000;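 active = fall in fluorescence gain of 50% or more versus controls, with final raw signal at or below 3038400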;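 note: plate controls were neutral control wells for no effect and wells lacking membranes for full effect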
MEKK2wt confirm – raises or lowers MEK5 binding to wildtype human MEKK2, retest. bead flow cytometry, Alexa488-MEK5 binding to MEKK2 WT; actives lie on both sides. hit rate 2.4% among 5,900. binding response (% of control), % at 10 µM. shares compounds with MEKK3 PB1 HTS. AID 1892; in the data active = binding response below about 16% or above about 210%; inactive = in between
MEKK2mut-MEK5 – signal of MEK5 binding to mutant human MEKK2, retest; hit rate 2% among 5,900; percent response, % at 10 µM; AID 1893; bead flow cytometry, Alexa488-MEK5 binding to MEKK2 mutant; shares compounds with MEKK3 PB1 HTS; in the data active = percent response mostly above about 71%, no sharp cut-off; inactive = mostly below about 38%;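 note: higher means compound restores mutant binding toward wildtype level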
MEKK3 confirm – MEKK3-MEK5 PB1 inhibition, single concentration confirmation. AID 1894. binding response (% of control), % at 10 µM. shares compounds with MEKK3 PB1 HTS. bead flow cytometry, Alexa488-MEK5 binding to MEKK3; active compounds read low. hit rate 1.8% among 5,900;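 active = binding response below 72% of control, or above a set upper limit, though filed actives all read lower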;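 note: 100% = DMSO only wells and 0% = binding blocked by excess unlabeled MEK5; lower values mean stronger disruption of MEK5 binding to MEKK3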
* = called active by the depositor; i = inactive; · = no result shown; [ ] = another dose, or the depositor's remark.

SMILES	UBC13 polyUb	MEKK2 WT-MEK5	MEKK2 mut-MEK5	MEKK3 PB1 HTS	Rce1 inhib	MEKK2wt confirm	MEKK2mut-MEK5	MEKK3 confirm
CC(C)/C=N/Nc1nc(-c2ccc(Br)cc2)cs1	17	98	-1	96	i	·	·	·
O=C(NC1CCCCC1)C(c1ccc(Cl)cc1)N(C(=O)c1ccccn1)c1cccnc1 (stereo unspecified)	5	86	-11	96	i	·	·	·
O=C(O)C1=C[C@H](c2csc3ccccc23)C[C@H](OCc2ccc(CO)cc2)O1	-7	104	-3	66*[inhibitor]	i	95	-4	98
O=C1c2ccccc2CN1CCSC(=S)N1CCOCC1	-1	100	-1	101	i	·	·	·
Cc1ccccc1Nc1nc(N)nc(COC(=O)c2c(C)noc2C)n1	13	·	·	·	·	·	·	·
C=CCn1c(SCC(=O)Nc2ccc(OC)cc2)nc2c([nH]c3ccccc32)c1=O	-9	99	0	93	i	·	·	·
CCOC(=O)CC(NC(=O)c1cc2cccc(OC)c2oc1=O)c1cccc([N+](=O)[O-])c1 (stereo unspecified)	-8	102	0	135*	i	102	1	104
Cc1cc(C(C)(C)C)ccc1OCCCCN1CCCC1	7	105	-1	102	i	·	·	·
O=C(O)CC12CC3CC(C1)CC(n1ncc(N4CCC5(CC4)OCCO5)c(Cl)c1=O)(C3)C2	-7	90	-18	89	i	·	·	·
Cc1ccc(NC(=S)N=Nc2c(O)[nH]c3ccccc23)cc1	43	91	0	103	·	·	·	·
O=C1OC(c2cccc([N+](=O)[O-])c2)C2(CCCC2)C(=O)C12CCCCC2 (stereo unspecified)	2	104	0	142*	i	93	-4	95
CCN(CC)c1ccc(C=Nc2ccccc2C)c(O)c1	-11	104	0	140*	i	89	-6	98
CCOC(=O)C1=C(C)N(C)C(=O)NC1c1cccc2ccccc12 (stereo unspecified)	-6	102	1	104	·	·	·	·
Cc1csc(-c2cnn(-c3ccccc3)c2NC(=O)c2cccc(C(F)(F)F)c2)n1	-18	119	7	131*	i	109	8	102
O=C(NC(=S)Nc1ccc(CN2CCOCC2)cc1)c1cccc([N+](=O)[O-])c1	15	105	-1	145*	i	106	2	105
CCOc1c(Br)cc(CNCc2cccs2)cc1OC	7	100	26	99	i	·	·	·
C#CCOCCOCCOCCNc1nc(N2CCN(C(=O)[C@H](CCCCN)n3cc([C@@H](N)CC(C)C)nn3)CC2)nc(N2CCN(C(=O)[C@H](Cc3ccc(O)cc3)n3cc([C@@H](N)CC(C)C)nn3)CC2)n1	37	151*	38	109	i	140	20	106
CN(C)CCCN(C(=O)c1sc2ccccc2c1Cl)c1nc2ccc(F)cc2s1	40	143*	5	111	i	179	36	105
Cc1cccc(N2CCN(Cc3cn(C)nc3-c3ccccc3F)CC2)n1	8	108	0	112	i	·	·	·
O=C(O)CC1SC(=Nc2cccc(C(F)(F)F)c2)NC1=O (stereo unspecified)	0	133	15	124*	i	91	-7	82
N#Cc1cccn1-c1nccc(-c2cccs2)n1	6	131	7	149*	i	93	-6	91
C[n+]1cn(CC(O)COCc2ccccc2)c2ccccc21 (stereo unspecified)	0	·	·	·	i	·	·	·
O=C(Cc1ccc(Cl)cc1)N1CCC2(CC1)NCCc1[nH]cnc12	2	104	1	103	i	·	·	·
COc1ccc(CCNC(=O)c2n[nH]c3ccccc23)cc1	-3	95	-5	100	i	·	·	·
COc1ccc(/C=N/NC(=O)c2ccc(O)cc2)cc1CN1CCCc2ccccc21	-8	44*[inhibitor]	24	97	i	88	-9	103
SMILES	UBC13 polyUb	MEKK2 WT-MEK5	MEKK2 mut-MEK5	MEKK3 PB1 HTS	Rce1 inhib	MEKK2wt confirm	MEKK2mut-MEK5	MEKK3 confirm
O=C(CSc1ccc(-c2ccco2)nn1)c1ccc(F)cc1	-3	105	1	128*	i	108	4	100
O=C(Nc1cccc(-c2cccc(Cl)c2)c1)C1CCN(CC2CCOC2)CC1 (stereo unspecified)	30	151*	41*	108	i	161	35	111
Cc1ccc(NC(=O)CNC(=O)c2ccc(C)o2)cc1	-3	46*[inhibitor]	-17	29*[inhibitor]	i	104	3	104
COc1ccccc1NC(=O)C1CCCN(S(=O)(=O)c2ccc(-n3cnnn3)cc2)C1 (stereo unspecified)	0	97	-3	101	i	·	·	·
Cc1cnc(C(=O)Nc2nnc(C)s2)cn1	-12	107	3	105	i	·	·	·
COc1ccc(Cl)cc1NC(=O)CN(C)C(=O)Cn1cnnn1	6	·	·	·	·	·	·	·
O=C(CSc1n[nH]c(=O)n1Cc1ccco1)c1ccc(F)cc1	5	133	28	131*	i	108	6	104
CC1CN(Cc2cn(C)nc2-c2ccc(Oc3ccccc3)cc2)CCN1C (stereo unspecified)	-10	172*	49	112	i	109	0	98
CCN1CCN(CCNC(=O)c2ccc(/C=C3/Sc4ccccc4N(Cc4ccccc4C)C3=O)cc2)CC1	·	203*	54*	104	i	193	67	110
CCCCC(=O)N(c1ccc(C(=O)O)cc1)c1nc(-c2ccc(Cl)cc2)c(CC)s1	-28	3.0*[inhibitor]	-60	3.0*[inhibitor]	i	93	-7	104
C[C@H]1COc2c(C3(N)CC3)c(F)cc3c(=O)c(C(=O)O)cn1c23	·	103	2	99	i	·	·	·
COc1ccc(-c2noc(CN(C(=O)C(C)(C)C)C(C)C)n2)cc1	-11	114	25*	118	i	98	-3	100
CCOC(=O)CC(NC(=O)c1cc2cc(Cl)cc(Cl)c2oc1=O)c1cccc([N+](=O)[O-])c1 (stereo unspecified)	-5	79	1	53*[inhibitor]	i	99	-5	101
CCOC(=O)c1cc2c(=O)[nH]ccc2nc1C(F)(F)F	10	95	-2	93	i	·	·	·
CCN1C(=O)CSc2ccc(C(=O)NC3CCCCC3)cc21	4	106	1	101	i	·	·	·
CN(C)CCCn1c(SCC(=O)N2c3ccccc3Sc3ccccc32)nc2ccccc2c1=O	·	166*	45	103	i	157	25	102
CCn1c(C)c(C)c2cc(C(=O)NCCN3CCOCC3)ccc21	-9	98	1	95	i	·	·	·
